# Compound activity from PubChem.
# G9a inh: blocks human histone lysine methyltransferase G9a | Q96KQ7 | G9a H3K9 monomethylation, AlphaScreen, 2 h | Potency, µM (series often up to 102 µM), for the others: at the top dose activity, negative = inhibition, hits mostly inhibitors | 350,000 compounds, 8.8% hits; further: on the % scale 0 is the no-effect control and ±100 the full control effect; nearly all actives have a fitted effect of over 75% in size
#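 AlphaScreen detection with an anti-monomethyl H3K9 antibody quantified product after a 2 h room-temperature reaction containing 500 nM biotinylated H3K9 peptide, 20 µM SAM and 20 nM enzyme, which had been preincubated 15 min with compound.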
# JMJD2A Tudor inh: blocks the human JMJD2A Tudor domain | 390,000 compounds, 4.4% hits | O75164 | Potency, µM (titrated, usually from 114 µM), inactives show at the highest dose activity change, negative = inhibition, usual class: inhibitors | AlphaScreen JMJD2A-Tudor / H3K4me3 peptide binding; further: on the % scale 0 is the no-effect control and ±100 the full control effect; nearly all actives have a fitted effect of over 50% in size
# HP1b chromo inh: inhibitors of HP1-beta chromodomain binding to methylated histone tails. AlphaScreen HP1-beta / biotin-H3K9me3 peptide binding. Potency, µM (titrated, usually from 114 µM), without a hit: at the highest dose activity change, negative = inhibition, most hits filed as inhibitors. AID 540317. P83916. 390,000 compounds, 0.56% hits; further: nearly all actives have a fitted effect of over 70% in size
#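 HP1-beta protein (50 nM final) preincubated 30 min at room temperature with biotinylated H3(1-18)K9me3 peptide (50 nM) in PBS pH 7.4, 0.01% Tween-20, then compound added for 30 min. AlphaScreen streptavidin donor/nickel chelate acceptor beads (10 ug/mL final), 30 min dark, luminescence read.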
# BAZ2B block: blocks human BAZ2B | AID 504333 | AlphaScreen BAZ2B-H3K14Ac peptide displacement | Potency, µM (series often up to 114 µM), for inactives: top-dose activity change, negative = inhibition, usual class: inhibitors | 360,000 compounds, 4.4% hits; further: on the % scale 0 is the no-effect control and ±100 the full control effect; nearly all actives have a fitted effect of over 60% in size
# Target sequence (Q9UIF8 whole entry, looked up): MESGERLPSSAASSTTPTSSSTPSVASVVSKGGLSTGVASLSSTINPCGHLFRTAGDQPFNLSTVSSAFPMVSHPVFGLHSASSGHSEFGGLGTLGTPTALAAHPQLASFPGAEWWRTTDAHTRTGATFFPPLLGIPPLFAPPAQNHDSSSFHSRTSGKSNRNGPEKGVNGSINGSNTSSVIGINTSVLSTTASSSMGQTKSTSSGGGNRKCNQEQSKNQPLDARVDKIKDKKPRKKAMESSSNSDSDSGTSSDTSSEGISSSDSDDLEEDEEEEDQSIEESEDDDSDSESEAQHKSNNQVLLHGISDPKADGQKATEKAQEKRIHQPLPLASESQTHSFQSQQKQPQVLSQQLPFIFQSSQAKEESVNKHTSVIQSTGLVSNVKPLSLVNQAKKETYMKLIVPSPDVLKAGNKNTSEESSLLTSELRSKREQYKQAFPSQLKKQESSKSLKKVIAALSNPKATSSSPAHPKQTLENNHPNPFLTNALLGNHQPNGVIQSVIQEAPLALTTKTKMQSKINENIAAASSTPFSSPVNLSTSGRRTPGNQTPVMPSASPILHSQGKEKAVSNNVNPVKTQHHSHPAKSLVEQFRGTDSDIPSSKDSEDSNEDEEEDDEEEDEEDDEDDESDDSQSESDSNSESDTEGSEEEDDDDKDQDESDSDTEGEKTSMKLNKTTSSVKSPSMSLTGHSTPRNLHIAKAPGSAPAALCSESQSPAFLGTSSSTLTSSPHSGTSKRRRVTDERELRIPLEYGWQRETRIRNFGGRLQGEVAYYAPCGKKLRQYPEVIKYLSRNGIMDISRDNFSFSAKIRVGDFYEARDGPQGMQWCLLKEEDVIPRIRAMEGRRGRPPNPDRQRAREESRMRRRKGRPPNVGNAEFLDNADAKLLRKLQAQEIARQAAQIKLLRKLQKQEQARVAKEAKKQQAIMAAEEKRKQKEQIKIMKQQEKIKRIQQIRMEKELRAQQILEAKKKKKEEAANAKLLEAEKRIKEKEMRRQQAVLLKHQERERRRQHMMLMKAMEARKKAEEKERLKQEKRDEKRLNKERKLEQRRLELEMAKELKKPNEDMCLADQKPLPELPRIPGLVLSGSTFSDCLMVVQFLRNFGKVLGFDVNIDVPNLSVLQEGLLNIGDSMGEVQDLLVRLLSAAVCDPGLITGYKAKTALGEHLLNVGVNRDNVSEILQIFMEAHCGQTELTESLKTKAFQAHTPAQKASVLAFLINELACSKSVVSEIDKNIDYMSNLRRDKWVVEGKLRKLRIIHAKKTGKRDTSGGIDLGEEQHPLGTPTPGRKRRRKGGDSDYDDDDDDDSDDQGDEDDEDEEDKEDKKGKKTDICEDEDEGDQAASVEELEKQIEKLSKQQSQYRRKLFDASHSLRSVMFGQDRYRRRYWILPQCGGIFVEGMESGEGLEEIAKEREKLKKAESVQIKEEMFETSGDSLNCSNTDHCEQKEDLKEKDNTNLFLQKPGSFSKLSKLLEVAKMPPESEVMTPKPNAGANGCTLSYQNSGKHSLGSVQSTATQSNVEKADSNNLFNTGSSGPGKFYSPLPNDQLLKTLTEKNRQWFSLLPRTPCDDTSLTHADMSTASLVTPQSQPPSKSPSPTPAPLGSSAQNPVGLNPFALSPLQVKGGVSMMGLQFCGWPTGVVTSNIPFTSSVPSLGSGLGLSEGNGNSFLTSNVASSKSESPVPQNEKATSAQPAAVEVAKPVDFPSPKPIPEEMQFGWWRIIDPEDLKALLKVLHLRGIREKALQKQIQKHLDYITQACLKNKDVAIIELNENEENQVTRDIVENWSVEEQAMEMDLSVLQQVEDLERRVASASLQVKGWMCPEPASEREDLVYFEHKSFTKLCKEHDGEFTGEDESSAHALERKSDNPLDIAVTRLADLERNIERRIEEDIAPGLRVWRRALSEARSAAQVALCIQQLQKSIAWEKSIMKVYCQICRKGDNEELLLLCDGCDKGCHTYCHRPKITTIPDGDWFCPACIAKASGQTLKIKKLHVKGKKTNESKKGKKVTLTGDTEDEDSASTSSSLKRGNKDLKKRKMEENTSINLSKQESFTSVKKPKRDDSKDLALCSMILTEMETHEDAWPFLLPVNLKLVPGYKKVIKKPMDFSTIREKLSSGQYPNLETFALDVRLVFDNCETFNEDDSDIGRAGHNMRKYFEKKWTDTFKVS
#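 Multi-concentration screen (max 110 uM) measuring displacement of acetylated histone H3 peptide from BAZ2B by AlphaScreen, using 50 nM protein, 50 nM peptide and 10 ug/mL streptavidin donor plus Ni-chelate acceptor beads.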
# GLS inh: glutaminase GLS (human) inhibition | O94925 | GLS enzymatic activity, qHTS titration | Potency, µM (titrated, usually from 45.5 µM), inactives show at the highest dose activity change, negative = inhibition, actives largely listed as inhibitors | 410,000 compounds, 0.21% hits | AID 624170; further: on the % scale 0 is the no-effect control and ±100 the full control effect
#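 Read-out is an Amplex red fluorescence increase coupled through glutamate oxidase and HRP, measured before and after 30 min room-temperature incubation. hKGA is in 45 mM KH2PO4 (pH 8.2) with 0.02% Tween-20; glutamine added as 1mM solution.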
# Numbers without * were called inactive; ? = inconclusive; / = not tested or not shown; [ ] = another dose, or the depositor's remark. Sampled rows, rich in hits. Any-hit rate of the full collection: about 10%. The call rests on the fitted dose curve; in most records, active means well fitted curve in the direction sought with a large enough effect; inconclusive means small, poorly fitted or top-dose-only effect, or another doubt; inactive means no such curve, though single readings can be large; an effect the other way counts as inactive or inconclusive. Potency means the concentration at half of the fitted maximal effect.
SMILES,G9a inh,JMJD2A Tudor inh,HP1b chromo inh,BAZ2B block,GLS inh
CCOC(=O)C1CCN(C(=O)CC(C)c2ccccc2)CC1 (configuration not stated),7%[59 µM],28µM*,?,-24%,5%
O=C1NCCCC2c3cc(O)c4ccccc4c3OC12N1CCCCC1 (configuration not stated),3.5µM*,/,/,?,/
CC(=O)c1c(C)[nH]c(C(=O)Nc2nc(C)cs2)c1C,-36%,-8%,13%,50µM*,2%
Cc1ccc(NC(=O)CS(=O)CC(=O)N(CC(=O)NC2CCCC2)c2cccc(C)c2C)cc1 (configuration not stated),1%[59 µM],-19%,28%,19%,-6%
CCC(c1nnnn1Cc1ccc(OC)cc1)N1CCN(c2ccc(OC)cc2)CC1 (configuration not stated),/,?,?,35µM*,?
Cc1nc2ccccc2c2c1C(=O)N(C(C)C)C2=O,12%[59 µM],-29%,-7%,-11%,19%
Oc1ccccc1/C=N/NC1=NCCCCC1,/,-13%,44%,10%,26%
S=c1[nH]nc(-c2ccncc2)n1/N=C/c1ccccc1,1.3µM*,7.9µM*,11%,-7%,-2%
CCOc1ccc(NS(=O)(=O)c2cc(NC(=O)c3ccc(C)cc3)ccc2Cl)cc1,0%[59 µM],-25%,0%,-33%,9%
CC(=O)Nc1ccc(NC(=O)COC(=O)c2ccccc2SCC(=O)N2CCCC2)cc1,18µM*,-23%,25%,4%,3%
Cc1ccc(NCCCn2cnc3c(OCc4ccccc4)ncnc32)cc1C,/,50µM*,?,/,4%
Cc1ccc2cc(CCNC(=O)c3ccco3)c(=O)[nH]c2c1C,79µM*,-11%,48%,9%,-6%
COc1ccc(S(=O)(=O)N(C)C)cc1NC(=O)COc1ccc2c(c1)CCC2,/,/,/,/,-5%
Cc1ccc2ccc(C)[n+](CCCS(=O)(=O)[O-])c2c1,-35%,-32%[11.4 µM],?,-12%,6%
Cn1nc(-c2ccc(OCC(=O)Nc3cccnc3)cc2)c2ccccc2c1=O,-42%[12.7 µM],-14%[57.1 µM],45%,-15%,1%
O=C(c1cc(Br)ccc1O)N1CCN(S(=O)(=O)Cc2ccccc2)CC1,1%[12.7 µM],-2%,23%,6%,10%
CC1C(=O)N(Cc2ccc(F)cc2)c2ccccc2N1C(=O)c1c(F)cccc1F (configuration not stated),18%,-10%,34%,1%,-4%
OC[C@H](O)[C@H](O)[C@@H](O)[C@@H](O)[C@@H]1SC(c2ccccc2)=NN1c1ccccc1,11µM*,?,8%,-28%,-5%
O=S(=O)(N/N=C\C=C\c1ccccc1)c1ccc(Br)cc1,43%[59 µM],-23%,35%,-6%,1%
COc1cc(C(=O)NC(=S)NC(C)C)cc(OC)c1OC,-6%,-14%,20%,-35%,12%
CCOc1ccc(NCCC(O)c2ccc(F)cc2)cc1 (configuration not stated),-33%[2.33 µM],?,?,50µM*,?
CCCC(=O)N(CCN1CCOCC1)c1nc2c(OCC)cccc2s1,-1%,-10%,42%,-4%,0%
C=CCn1c(Sc2ncc([N+](=O)[O-])s2)n[nH]c1=O,11µM*,-24%,-9%,-18%,-2%
O=C(Cn1c(=O)c2cccn2c2ccc(F)cc21)Nc1cccc(F)c1,-30%[59 µM],-20%,22%,-11%,-2%
CCCCn1c(-c2csc3c2CCC(C)C3)n[nH]c1=S (configuration not stated),24%[59 µM],-27%,6%,-7%,?
COC(=O)c1cccc(NC(=O)CSc2nc3cccnc3n2C)c1,-10%,-5%,19%,4%,3%
CCOc1ccc(C(=O)Nc2cc3c(cc2N2CCCC2)n(C)c(=O)c(=O)n3C)cc1OCC,?,-12%,25%,-33%,-2%
